# Reference: the supplement of paper PMC10338343
# ± gives the standard deviation.
# Tested on: MILI (PIWIL2) piRISC loaded with L1MC piRNA (26 nt)
# Test: pre-steady-state target cleavage rate (min^-1); guide: L1MC piRNA 5'p-UAACUAAAUACUAUGCAAGCUGUAGG; MIWI and MILI are mouse PIWI proteins and EfPiwi is from a freshwater sponge; tags in brackets are library labels; higher = faster piRNA-guided slicing of the target
# Details: auxiliary factor: 500 nM mouse GTSF1
# How it was run: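 Cleave-'n-Seq reactions paired 0.1 nM transcribed, DNA-blocked target RNA library with 1 nM active affinity-purified piRISC holding one synthetic guide, plus or minus 500 nM GTSF1 partner protein, in HEPES–potassium acetate buffer at 33 °C for 0–8 or 0–960 min. After sequencing of uncleaved targets and normalisation to depth and weakly complementary targets, the pre-steady-state cleavage rate was taken from a burst-and-steady-state fit. Three trials were pooled, and k3 was capped at 0.0001 min^-1.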
row,Sequence,pre-steady-state target cleavage rate
1,UCCUGGAUGAGCUUGCAUAGAAUUAAGUUA,0.00512 ± 0.0037
2,UCCUGGAUGAGCUUGCAUAGUUUAUAGUUA,0.0127 ± 0.0052
3,UCCUGGAUGUGCUUGCAUAGUAUUUAUUA,0.00911 ± 0.0051
4,UCCUGGAUGUCGUUGUCAUAGUAUUUAGUUA,0.00743 ± 0.0049
5,UCCUGGAUGUCGAAGCAUAGUAUUUAUGUUA,0.022 ± 0.0065
6,UCCUGGAUGUCGAAGCAUAGUAUUAUAGUUA,0.0614 ± 0.014
7,UCCUGGAUGUCCAUGCAUUGUAUUUAGUUA,0.0108 ± 0.0042
8,UCCUGGAUGUCGUUGGAAAGUAUUUAGUUA,< 0.0001
9,UCCUGGAUGUCGAUGCAUAGUAUUUAAUUA,0.0256 ± 0.0092
10,UCCUGGAUGUGCUUGCAAACUAUUUAGUUA,0.00852 ± 0.0038
11,UCCUGGAACAGGAUGCAUAGUAUUUUCAAA,0.0202 ± 0.0076
12,UCCUGGAUGUGCUUGCAUAGAAUUUAGUUA,0.0203 ± 0.0071
13,UCCUGGAACAGCUAGCAUAGUAUUUACUUA,0.0669 ± 0.016
14,UCCUGGAUGUGCUACCAUAGUAUUUAGAAA,0.00379 ± 0.0038
15,UCCUGGUACAGCUUGCAUACUAUUUUGUUA,0.0288 ± 0.011
16,UCCUGGAUGUCCUUGCAAAGUAUUUACUUA,0.0234 ± 0.0076
17,UCCUGGAUCAGCUUCGUUAGUAUUUAGUAA,0.02 ± 0.0056
18,UCCUGGAACAGCUUGCAUACUAUUUAGAAA,0.0271 ± 0.011

row,Sequence,pre-steady-state target cleavage rate
1,UCCUGGAACAGCUUCGAUAGUAUUUAGAAA,0.0923 ± 0.021
2,UCCUGGAUGUGCAAGCAUAGUAUUUAGUAA,0.0583 ± 0.013
3,UCCUGGAUGAGCAACCAUAGUAUUUAGUUA,0.0437 ± 0.011
4,UCCUGGAUGUCCUUGCAUAGUAUUUUGAUA,0.0211 ± 0.0077
5,UCCUGGAUGUCCUUGGCAUAGUAUUUAGUUA,0.566 ± 0.19
6,UCCUGGAUGUCGAUGCAUAGUAUAAUGUUA,0.031 ± 0.012
7,UCCUGGAUCAGCUUGCUUAGUAUUUACAAA,0.0696 ± 0.019
8,UCCUGCUACAGCUUGCUUAGUAUUUAGAAA,0.0602 ± 0.019
9,UCCUGGAUGUGCUUGCUUAGUAUUAAGUUA,0.0615 ± 0.017
10,UCCUGGAUGUCCUUGUCAUAGUAUUUAGUUA,0.0189 ± 0.009
11,UCCUGGAUGAGCUUGCAUAUAUUUAGUUA,0.00951 ± 0.0043
12,UCCUGGAUGAGCUUGCUAUAGUAUUUAGUUA,0.00431 ± 0.0032
13,UCCUGGAACAGCUUGCAUAGUAUUUUGUAA,0.0402 ± 0.012
14,UCCUGGAUGUCGUUGCAUAGUAUUUAGAUUA,0.0205 ± 0.0091
15,UCCUGGAUGUCGUUGCAUAGUAUUAAGUAA,0.0273 ± 0.012
16,UCCUGGAUGUCGUAGCAUAGUAUUUAGAUA,0.0132 ± 0.0048
17,UCCUGGAUGUGCUUGGAUAGUAUUUAGAUA,0.00891 ± 0.0052
18,UCCUGGAUCAGCUUGCAUAGUAUUAUGAAA,0.0664 ± 0.016

# Same assay, conditions: auxiliary factor: none (no GTSF1)
row,Sequence,pre-steady-state target cleavage rate
1,UCCUGGAUGUCGAACGUAUGAUUUUAGUUA,< 0.0001
2,UCCUGGAUGUCGAACGUUAGUAUUUACAAA,< 0.0001
3,UCCUGGAUGUCGAACGUAUCUAAUUUAGUUA,< 0.0001
4,UCCUGGAUGUCGAACGUAUCUAUUAAGUUA,< 0.0001
